In all, about 1,500 compounds went through this assay and about 460 (31%) were called active. Only a sample is shown. Potency and affinity values are given separately. Unmarked numbers belong to inactive results.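 The calls were made as follows: active = viability at or below 80% at any tested concentration, marking the compound as toxic; inactive = the rest.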
experiment: viability loss in THP-1 monocytes – THP-1 cells, cytotoxicity control for Vif-APOBEC3G degradation inhibitor project, dose response (AID 1117359); conditions: THP-1 viability, CellTiter-Glo luminescence, 72 h; series mostly up to 40 µM; viability: at the top concentration

| Compound | viability [%] | outcome |
| --- | --- | --- |
| O=C(O)CCCNc1cc(N2CCC3(CC2)OCCO3)c2noc3c2c1C(=O)c1ccccc1-3 | 89.7 | – |
| Cc1ccc(NC(=O)CSc2nc(CSc3ccc(C)cc3)cc(=O)[nH]2)cc1 | 103 | – |
| COc1ccc(N(CC(=O)NCCC2=CCCCC2)S(=O)(=O)c2ccccc2)cc1 | 83.4 | – |
| COc1cc([N+](=O)[O-])c(N2CCOCC2)c([N+](=O)[O-])c1OC | 87 | – |
| CC(C)C1Nc2ccc(C(=O)O)cc2C2C=CCC21 (configuration not stated) | 87.3 | – |
| O=C1NN(c2ccc(Cl)cc2)C(=O)/C1=C\c1ccc(-c2cccc(C(=O)O)c2)o1 | 97.9 | – |
| Fc1cc(F)cc(NC(=S)NCCCN2CCOCC2)c1 | 106 | – |
| CC(C)OP(=O)(OC(C)C)C(O)c1ccc(N(C)C)cc1 (configuration not stated) | 111 | – |
| Cc1ccc(Oc2ccc(/C=N/O)cn2)cc1 | 89.2 | – |
| CCOC(=O)C(C#N)(Cc1ccc2ccccc2n1)Cc1ccc2ccccc2n1 | 83.9 | – |
| O=C(CCl)N1N=C(c2ccco2)CC1c1ccco1 (configuration not stated) | 108 | – |
| Cc1cccc(NC(=O)CNC(=O)c2cccc(-n3cccc3)c2)c1C | 95.8 | – |
| C/C(N)=C(/C#N)C(=O)CSc1nnc(Nc2c(C)cccc2C)s1 | 92.9 | – |
| O=C(O)CCCCC1SCC2NC(=O)NC21 (configuration not stated) | 118 | – |
| CN(C(=O)CSc1ncnc2sccc12)C1CCCCC1 | 93.3 | – |
| O=C1/C(=C/C=C/c2ccco2)SC(=S)N1c1ccc(O)cc1 | 83.6 | – |
| O=C(O)CC(C(=O)O)N1C(=O)/C(=C/C=C/c2ccco2)SC1=S (configuration not stated) | 97.4 | – |
| CC(C)(C)C1CCC(OC(=O)C[N+]2(C)CCCCC2)CC1 (configuration not stated) | 82.8 | – |
| CCOc1ccccc1C(=S)NC1CCCCC1 | 101 | – |
| Cc1nn(CC(=O)NC2CC2)c(C)c1S(=O)(=O)N(C)C | 102 | – |
| CC(C)(C)c1cc(N/C=C\c2nnnn2-c2ccc(Br)cc2)no1 | 102 | – |
| CC1CCN(Cc2c(O)ccc3c2O/C(=C\c2ccco2)C3=O)CC1 | 85.3 | – |

| Compound | viability [%] | outcome |
| --- | --- | --- |
| O=C1OC(c2ccc(F)cc2)=C/C1=C\c1ccc([N+](=O)[O-])o1 | 88 | – |
| CCCSC1=N/C(=C\c2ccc([N+](=O)[O-])o2)C(=O)S1 | 98.9 | – |
| CCOc1ccc(NC(=O)C2CCCN(S(=O)(=O)c3c(C)n[nH]c3C)C2)cc1 (configuration not stated) | 102 | – |
| Cc1ccc(C)c(/C(O)=C2/C(=O)C(=O)N(CCN3CCOCC3)C2c2ccco2)c1 (configuration not stated) | 99.1 | – |
| CNc1ccc(Br)cc(C(=O)/C=C/c2ccc(OC)cc2OC)c1=O | 98.3 | – |
| CC(=O)c1c(C)[nH]c(C(=O)OCC(=O)C(C)(C)C)c1C | 92.6 | – |
| COC(=O)c1sccc1NC(=O)CC1C(=O)NCCN1C(=O)Nc1ccccc1 (configuration not stated) | 101 | – |
| COc1ccc(NC(=O)O/N=C/c2ccccc2Cl)cc1 | 102 | – |
| N#C/C(=C/c1ccc(Br)o1)C(N)=S | 85.2 | – |
| CCOC(=O)C1(C)NC(c2ccco2)C2C(=O)N(CC)C(=O)C21 (configuration not stated) | 110 | – |
| O=C1CC(c2ccco2)CC(O)=C1C=NCC1CCNCC1 (configuration not stated) | 84 | – |
| Cc1cccc(/C=C(\C(=O)O)c2ccc(S(=O)(=O)N3CCCC3)s2)c1 | 85.2 | – |
| O=C(C1CCN(S(=O)(=O)N2CCC3(CC2)OCCO3)CC1)N1CCOCC1 | 94.2 | – |
| COc1ccccc1NCCC(=O)OCC(=O)NCc1ccco1 | 108 | – |
| CCOC(=O)c1ccc(NC(=O)CSCc2ccco2)cc1 | 98.2 | – |
| Cc1ccc(NC(=O)CNC(=O)COc2ccccc2)nc1 | 103 | – |
| COc1cccc(C(=O)N2CCN(Cc3nc(CC4CC4)no3)CC2)c1 | 102 | – |
| CCCCC(O)(CCCC)C(=O)N/N=C(\C)c1ccc(Cl)cc1 | 95.1 | – |
| NC(=O)c1ccc(N2CCN(c3ccc(O)cc3)CC2)c([N+](=O)[O-])c1 | 92 | – |
| CCC(=O)Nc1ccc(S(=O)(=O)NC[C@H]2O[C@@H](n3cc(C)c(=O)[nH]c3=O)C[C@@H]2O)cc1 | 92.5 | – |
| C=C(C)C1CC=C(C)/C(=N\NC(=O)CCC(=O)Nc2ccc(C)c(C)c2)C1 (configuration not stated) | 87.5 | – |
| c1coc(CNc2nc(-c3cccs3)cs2)c1 | 91.9 | – |

| Compound | viability [%] | outcome |
| --- | --- | --- |
| O=C(Nc1cc(Cl)cc(Cl)c1)c1coc(=O)c(Br)c1 | 105 | – |
| C[c-]1[c-](C)[c-](C)[c-](C)[c-]1C.[Fe].c1cc2nccc(N3CCCC3)[c-]2c1 (configuration not stated) | 83.7 | – |
| CCn1c(SC(C)C)nnc1-c1cc(-c2ccccc2)sc1N | 92.6 | – |
| COc1ccc(C(=O)O)cc1S(=O)(=O)N1CCCc2ccccc21 | 84.4 | – |
| COCCn1c(SCC(=O)Nc2ccccc2F)nc2c([nH]c3ccccc32)c1=O | 102 | – |
| CC1=C(C#N)C(=O)N(C2CCS(=O)(=O)C2)C(=O)/C1=C\c1ccc(C)o1 (configuration not stated) | 101 | – |
| S=c1[nH]nc(COc2ccc(Cl)cc2)n1Cc1ccccc1 | 83.4 | – |
| CCCC(=O)NC(C)C(c1cccs1)N1CCN(C)CC1 (configuration not stated) | 117 | – |
| CCOc1ccccc1N1C(=O)CC(Nc2ccc(N3CCOCC3)cc2)C1=O (configuration not stated) | 91.4 | – |
| CN(C(=O)COc1ncnc2sccc12)c1ccccc1 | 107 | – |
| O=C(C1CCC(CNc2c(N3CCCCC3)c(=O)c2=O)CC1)N1CCN(C2CCCCC2)CC1 (configuration not stated) | 105 | – |
| CC(=O)N1CCN(c2ccc(NCc3ccccc3)cc2)CC1 | 90 | – |
| Cc1sc2nc(C)n(/N=C/c3ccccc3O)c(=O)c2c1C | 105 | – |
| COc1cc2c(cc1N)-c1ccc(N)cc1C2 | 84 | – |
| C=C(C)C(=O)Nc1cccc(C2=NOC3(C2)C[C@@H](C(N)=O)N(C(=O)c2cc([N+](=O)[O-])cc([N+](=O)[O-])c2)C3)c1 (some centres not stated) | 91.8 | – |
| O=C(O)c1cc(Nc2cc(Cl)c3nonc3c2[N+](=O)[O-])ccc1O | 107 | – |
| Cc1ccc(S(=O)(=O)Cn2nnnc2C(CC(C)C)N2CCN(C)CC2)cc1 (configuration not stated) | 81.4 | – |
| Cc1cc(C)cc(NCCC#N)c1 | 88.6 | – |
| CCOC(=O)C1=C(O)/C(=C\c2ccc(CNC(=O)C(=O)Nc3ccccc3)o2)N=C1C | 80.2 | – |
| CCCOC(=O)Nc1sc2c(c1C(=O)OCC)CCC2 | 82.4 | – |
| Cc1c(C(=O)O)cccc1-n1c(C)cc(/C=N/Nc2ccc([N+](=O)[O-])cn2)c1C | 110 | – |
| CCOC(=O)CSc1nncc2ccc(OC)c(OC)c12 | 98.2 | – |

| Compound | viability [%] | outcome |
| --- | --- | --- |
| CC(NC(=O)Nc1ccc(O)cc1)(C(F)(F)F)C(F)(F)F | 99.2 | – |
| N#Cc1c(-c2ccccc2)nc2n1CCS2 | 82.6 | – |
| Nc1ccc(-c2nc3cc(N)ccc3n2CCO)cc1 | 104 | – |
| CC(=O)Nc1ccc(C(=O)Nc2cccc(-c3cnc4ccccc4n3)c2)cc1 | 81.6 | – |
| CC1=CC(C)(C)n2c(O)c(N=NC(N)=S)c3c(C)c(C)cc1c32 | 91.2 | – |
| COC(=O)CCC(=O)OC1(C)C(=O)C2=CN(CCCOC(C)C)C(c3ccc(OC)cc3)=CC2=C(Br)C1=O (configuration not stated) | 96.9 | – |
| O=C(O)C1Nc2ccc(Br)cc2C2C=CCC12 (configuration not stated) | 109 | – |
| C/C(=N\Nc1ccc2nncn2n1)c1ccc(Br)s1 | 92.1 | – |
| CC(=O)Nc1ccc(/C=N/Nc2ccc(C(=O)c3c(C)cc4ccccn34)cc2[N+](=O)[O-])cc1 | 102 | – |
| O=C1CC(Nc2ccc(N3CCOCC3)cc2)C(=O)N1c1cccc(C(F)(F)F)c1 (configuration not stated) | 101 | – |
| O=C(O)c1ccc(-n2cccc2/C=N\NC(=O)c2cc3cc(Br)ccc3o2)cc1 | 102 | – |
| CCOC(=O)C1CCN(C(=O)Nc2ccc3nc(-c4ccco4)c(-c4ccco4)nc3c2)CC1 | – | inactive |
| O=C(O)Cn1c(=O)c2c(c3ccccc31)CCC2 | 81.8 | – |
| O=C(O)c1cccc(-n2cccc2/C=C/[N+](=O)[O-])c1 | 107 | – |
| Cc1cccc(NC(=S)NC(=O)/C=C/c2ccco2)c1 | 94.8 | – |
| CC(=O)c1ccc(S(=O)(=O)Nc2cccc(-c3ccc(N4CCOCC4)nn3)c2)cc1 | 81.9 | – |
| CCCCOC(=O)CCCN1C(=O)/C(=C2\SC(=S)N(CCCC(=O)OCCCC)C2=O)SC1=S | 91.9 | – |
| Nc1ncnc2c1cnn2C1CCCCC1 | 96.9 | – |
| Cc1ccc(Nc2ccc(N)cc2S(=O)(=O)O)cc1 | – | inactive |
| CCOCCCNC(=O)C1CCN(S(=O)(=O)CC)CC1 | 111 | – |
| CCOC(=O)N1CCC(NC(=O)c2ccc(OC)c(CN3CC(=O)N4CCCC4C3=O)c2)CC1 (configuration not stated) | 114 | – |
| C=CCN1C(=O)/C(=C\c2ccco2)C(C(=O)OC)=C1C | 104 | – |

| Compound | viability [%] | outcome |
| --- | --- | --- |
| O=[N+]([O-])c1ccccc1S(=O)(=O)NC1CCCC1 | 104 | – |
| O=C(O)c1ccc(S(=O)(=O)c2ccc([N+](=O)[O-])cc2[N+](=O)[O-])cc1 | 97.5 | – |
| CCNC(=O)C1CC(=O)N(Cc2ccc(F)cc2)C(=Nc2ccc(OC)cc2)S1 (configuration not stated) | 87.7 | – |
| CCOC(=O)C1CC(CN2C(=O)c3ccccc3C2=O)OC1=O (configuration not stated) | 93.9 | – |
| CC1CCCCC1NC(=S)Nc1cccc(S(=O)(=O)N(C)C)c1 (configuration not stated) | 100 | – |
| O=C1N(Cc2cccnc2)C[C@@H]2C[C@@H](c3ccc4nsnc4c3)N3CCC[C@@]123 | 103 | – |
| Cc1cc(NC(=O)Cc2cccs2)no1 | 93.5 | – |
| CN1CCN(NC(=O)c2ccc(S(=O)(=O)N3CC4(C)CC3CC(C)(C)C4)cc2)CC1 (configuration not stated) | 84.6 | – |
| CCC(C)n1c(-c2cccc(S(=O)(=O)N3CCOCC3)c2)n[nH]c1=S (configuration not stated) | 84.1 | – |
| Cc1cc(NC(=O)Cn2cnc3c(nnn3-c3cccc(F)c3)c2=O)no1 | 108 | – |
| COc1ccccc1NS(=O)(=O)c1cc(C(=O)NCCN2CCOCC2)ccc1Cl | 84.2 | – |
| Oc1c(CN2CCOCC2)cc(CN2CCOCC2)c(O)c1O | 94 | – |
| CCOc1ccc(-n2c(SCC(N)=O)nnc2-c2cccnc2)cc1 | 99.5 | – |
| CN(Cc1cccs1)C(=O)Cn1cnc2ccccc2c1=O | 84.5 | – |
| O=C(NCCc1ccccc1)c1ccc2nc(-c3ccco3)c(-c3ccco3)nc2c1 | 86.9 | – |
| O=C1CC(NCc2ccco2)C(=O)N1CCc1ccccc1 (configuration not stated) | 113 | – |
| Cc1c(F)cccc1NC(=O)CCCCCC1NC(=O)NC1C (configuration not stated) | 89.3 | – |
| CCN1C[C@@H]2[C@@H]3C(=O)N(Cc4ccccc4)C(=O)[C@@H]3[C@](C)(C(=O)OC)N2C1=NC1CCCCC1 | 99.2 | – |
| CO[C@H]1C=CO[C@@]2(C)Oc3c(C)c(O)c4c(O)c(c(C=NN5CCN(C)CC5)c(O)c4c3C2=O)NC(=O)C(C)=CC=C[C@H](C)[C@H](O)[C@@H](C)[C@@H](O)[C@@H](C)[C@H](OC(C)=O)[C@@H]1C | 86.4 | – |

Source: PubChem BioAssay AID1117359 (Southern Research Institute, 2015)
